AMA1 RON2 block = inhibitors of Plasmodium falciparum AMA1-RON2 interaction | Potency, µM (titrated, usually from 58.2 µM), inactives show at the highest dose activity change, negative = inhibition, hits mostly inhibitors | AlphaScreen AMA1-biotinylated RON2 peptide binding | AID 720542 | actives 0.2% (n = 360,000);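 also: 0% = vehicle wells and -100% = peptide control; nearly all actives have a fitted effect of over 45% in size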
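AMA1 (3D7) with his tag at 25 nM final met compounds first, then biotinylated RON2 peptide at 25 nM; detection used donor plus acceptor beads, 10 µg/mL apiece, read by AlphaScreen after 30 min at room temperature.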
HCV inh = HCV inhibition | actives 3.4% (n = 340,000) | Potency, µM (doses to about 41.8 µM), for inactives: at the highest dose activity change, negative = inhibition, most hits filed as inhibitors | Huh7.5.1 HCVcc-Cre infection, luciferase reporter, 44 h | AID 651820
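Cells seeded at 1,000/well and cultured 4 h, then compounds added followed by HCVcc-Cre virus (~0.5 moi). After 44 h further culture, luciferase substrate was added, plates held 15 min at room temperature, and luminescence read for 15 sec.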
AmpC inh detg = blocks E. coli AmpC beta-lactamase in detergent assay; AID 485294; Potency, µM (doses to about 114 µM), for the others: at the top dose activity change, negative = inhibition, most hits filed as inhibitors; actives 0.041% (n = 370,000); AmpC hydrolysis of nitrocefin, absorbance 480 nm, 0.01% Triton;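 also: 0% = no-compound wells and -100% = no-enzyme wells; nearly all actives have a fitted effect of over 25% in size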
Target sequence (P00811 whole entry, looked up): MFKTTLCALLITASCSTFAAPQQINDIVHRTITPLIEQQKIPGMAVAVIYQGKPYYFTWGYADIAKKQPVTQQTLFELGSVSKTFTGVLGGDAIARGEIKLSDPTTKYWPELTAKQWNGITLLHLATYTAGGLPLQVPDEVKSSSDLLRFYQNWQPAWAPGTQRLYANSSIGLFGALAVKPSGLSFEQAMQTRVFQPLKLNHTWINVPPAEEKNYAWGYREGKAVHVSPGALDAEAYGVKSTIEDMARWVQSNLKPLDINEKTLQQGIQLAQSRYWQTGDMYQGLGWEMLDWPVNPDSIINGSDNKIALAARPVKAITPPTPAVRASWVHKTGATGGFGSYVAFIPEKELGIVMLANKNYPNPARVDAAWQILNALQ
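AmpC (5.3 nM in the dispensed reagent) in 20 mM phosphate pH 7.0 with 0.01% (detergent screen) or 0.0001% Triton X-100 was preincubated with compounds for 15 min at room temperature. Nitrocefin was then added from an 800 uM solution, and hydrolysis was followed at 480 nm.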
Pf growth 48h = P. falciparum growth inhibition at 48 hours (one generation); P. falciparum luciferase growth in erythrocytes, 48 h; Potency, µM (series often up to 28.7 µM), inactives show at the top dose activity change, negative = inhibition, actives largely listed as inhibitors; actives 5.9% (n = 310,000); AID 504832
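Cell-based growth assay: transgenic P. falciparum expressing firefly luciferase, cultured in red cells within RPMI 1640 containing 0.5% w/v Albumax, 24 mM bicarbonate and gentamycin. A drop in luciferase activity indicates inhibition.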
AmpC inh no detg = blocks E. coli AmpC beta-lactamase in detergent-free assay. P00811. AmpC nitrocefin hydrolysis, absorbance 480 nm, 0.0001% Triton. Potency, µM (series often up to 57.1 µM), inactives show at the top dose activity change, negative = inhibition, usual class: inhibitors. actives 0.52% (n = 330,000). AID 485341;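 also: plate controls were no compound for no effect and no enzyme for full effect; nearly all actives have a fitted effect of over 20% in size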
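AmpC (5.3 nM in the dispensed reagent) in 20 mM phosphate pH 7.0 with 0.01% (detergent screen) or 0.0001% Triton X-100 was preincubated with compounds for 15 min at room temperature. Nitrocefin was then added from an 800 uM solution, and hydrolysis was followed at 480 nm.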
Pf growth 96h = P. falciparum growth inhibition at 96 hours; P. falciparum luciferase reporter growth, 96 h; Potency, µM (titrated, usually from 28.7 µM), for the others: top-dose activity change, negative = inhibition, usual class: inhibitors; actives 6.9% (n = 320,000)
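Erythrocytes infected with luciferase-expressing P. falciparum were dispensed at 2% hematocrit and 0.05% parasitemia (final), then incubated with compounds 96 hours at 37 C in 5% CO2. Luminescence after detection reagent addition reported growth.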
Numbers without * were called inactive; ? = inconclusive; · = not tested or not shown; [ ] = dose if it differs, or a comment. In the library only some 11% were active in any assay of this set; here they are far more common. Calls follow the shape of the dose curve; as a rule, active = well fitted curve in the direction sought with a large enough effect; inconclusive = small, poorly fitted or top-dose-only effect, or another doubt; inactive = no such curve, though single readings can be large; an effect the other way counts as inactive or inconclusive. Unless noted, % is scaled to controls: 0 for no effect and ±100 for the full control effect; potency is read from the fitted curve at half-maximal effect.

SMILES	AMA1 RON2 block	HCV inh	AmpC inh detg	Pf growth 48h	AmpC inh no detg	Pf growth 96h
COc1ccc(CCNC(=O)CNC(=O)N2CC(=O)Nc3ccccc32)cc1OC	-4.4%	·	·	·	·	·
CCc1cccc(NC(=O)Cn2c(=O)n(-c3ccccc3C)c(=O)c3c2c2cc(C)ccc2n3C)c1	·	·	-0.6%	·	·	·
Cc1cc(NCc2ccncc2)ccc1Br	25.1µM*	15.6%	-2.0%	17.4%	-14.6%	?
CCOc1ccc(CNC(=O)CN2C(=O)CSc3c2c(C)nn3-c2ccccc2)cc1	·	·	23.2%	·	·	·
COc1cc(C2CC(=O)Nc3cc4c(cc32)OCCO4)cc(Br)c1OC (stereo unspecified)	·	·	9.1%	·	·	·
CCOc1ccc(C(=O)/C=C/c2cn(CN3CCN(C)CC3)c3ccccc23)cc1	-0.4%	?	-13.3%	0.1%	-11.2%	?
COc1ccc(N2CCN(CCCNC(=O)C(=O)c3c(C)n(C)c4ccccc34)CC2)cc1	-1.7%	?	0.5%	?	146.1%	14.7µM*
Cc1cccc2c1cnn2C(=O)CCC(=O)NCc1ccc(F)cc1	-3.2%	0.8%	-1.9%	6.0%	-18.5%	14.7µM*
CCc1ccc(NC(=O)c2cnc(N3CCN(c4ccccn4)CC3)c3ccccc23)cc1	?	4.47µM*	-7.2%	?	-38.5%	13.1µM*
CCCn1c(=O)[nH]c(=O)c2c(C(F)(F)F)cc(-c3ccc(C)cc3)nc21	-1.4%	6.0%	-10.9%	40.0%	-15.0%	2.62µM*
Cc1ccc(S(=O)(=O)n2nccc2-c2c(-c3ccccc3)noc2C)cc1	-19.4%	-55.5%	0.7%	5.86µM*	-16.1%	?
COc1ccc(N2CCN(CC(O)COc3ccc(C)cc3C)CC2)cc1 (stereo unspecified)	25.1µM*	-11.2%	-0.2%	·	62.4%	-16.2%
COCCCn1c(SCC(=O)NC2CCCCC2)nnc1-c1ccco1	2.6%	8.0%	?	10.4%	-22.0%	2.33µM*
CCn1cc(C(=O)OCC(=O)Nc2cc(Cl)ccc2OC)c(=O)c2ccc(C)nc21	·	·	19.9%	·	·	·
CC(C)C(=O)Nc1ccc(N2CCN(C(=O)c3cccs3)CC2)cc1	-1.3%	17.5%	?	-15.3%	-13.5%	?
CCOc1ccc(CNC(=O)CSc2nnc(C)c3c(C)n(-c4ccc(Cl)cc4)nc23)cc1	·	·	18.4%	·	·	·
CC[N+](CC)(CC#CCO)CC#Cc1ccccc1	-10.2%	11.7%	0.3%	?	21.2%	10.4µM*
CCOC(=O)c1cc(C(=O)c2cc(Cl)ccc2O)coc1=N	6.1%	-18.7%	-3.2%	-14.0%	5.01µM*	?
COC(=O)c1cc(=O)n(Cc2ccc(OC)c(OC)c2)c(=Nc2ccc(F)cc2)s1	-29.5%	11.2µM*	-8.4%	·	21.1%	-23.1%
COCCOC(=O)c1cc(C(=O)c2cc(Cl)ccc2O)coc1=N	5.9%	-9.1%	3.9%	25.2%	-24.0%	3.4%
COc1ccc(Cn2nnnc2C(c2ccc(F)cc2)N2CCN(C3CCCC3)CC2)cc1 (stereo unspecified)	-0.7%	?	-16.7%	?	67.5%	0.0%
CCC(=O)N1CCC2(CC1)Oc1ccc(F)cc1C(=O)C21CC(c2cccnc2)=NO1 (stereo unspecified)	5.2%	11.8%	1.2%	48.4%	98.8%	27.0%
CCOC(=O)c1ccc(NC(=O)CCCc2nc(-c3cc(OC)c(OC)c(OC)c3)no2)cc1	·	·	-0.7%	·	·	·
Cc1ccc(S(=O)(=O)NCCc2nnc3ccc(SCC(=O)Nc4ccc(OC(F)(F)F)cc4)nn23)cc1	·	·	18.0%	·	·	·
COc1cc(C(=O)NCc2cc(C)nc3ccccc23)cc(OC)c1OC	-8.3%	-4.3%	5.6%	?	-4.2%	-24.6%
SMILES	AMA1 RON2 block	HCV inh	AmpC inh detg	Pf growth 48h	AmpC inh no detg	Pf growth 96h
O=C(Nc1cnn(C23CC4CC(CC(C4)C2)C3)c1)c1cc(-c2ccccc2)on1	-4.9%	-29.2%	-12.8%	10.4µM*	-41.6%	·
Cc1nn(C)cc1C(=O)Nc1cc(Oc2ccc(Cl)cc2)cc([N+](=O)[O-])c1	-6.1%	?	-11.5%	?	-19.3%	·
CCOC(=O)c1ccc(Nc2c(-c3ccc(O)cc3)nc3nc[nH]n23)cc1	·	·	-1.6%	·	·	·
NC(=O)c1ccccc1NC(=O)CS(=O)(=O)Cc1ccccc1	17.8%	6.3%	-6.4%	23.8%	-12.5%	9.28µM*
O=C(CN1CCN(Cc2ccccc2F)C1=O)NCc1ccco1	-4.5%	10.8%	1.9%	·	-3.5%	13.1µM*
CCOc1ccc(-n2c(=O)c3c4c(sc3n(CC(=O)Nc3cccc(C(F)(F)F)c3)c2=O)CCCCC4)cc1	·	·	20.9%	·	·	·
CCn1nc(C)cc1-c1nnc(Sc2ncc([N+](=O)[O-])s2)n1C	-3.7%	3.55µM*	?	8.2%[0.00184 µM]	-39.9%	0.4%
CCOC(=O)c1c(C)oc2nc(C)nc(N3CCN(c4ccc(C(C)=O)cc4)CC3)c12	·	·	21.0%	·	·	·
O=C(NNC(=O)C1CC=CCC1)c1cccc(Br)c1 (stereo unspecified)	22.8%	22.1%	·	·	·	·
CCCCc1nc2cc(C(=O)NCc3cn(C)nc3C)ccc2o1	-7.4%	12.6µM*	-3.2%	-12.3%	-23.8%	?
CC(NC(=S)Nc1ccc(Cl)cc1Cl)C(c1cccs1)N1CCCC1 (stereo unspecified)	39.6%	0.8%	2.8%	?	-11.0%	11.7µM*
CCOC(=O)c1cccc(C2=CC(=O)C[C@H](c3ccc(Cl)cc3)C2)c1	-10.8%	?	-3.7%	13.1µM*	-19.6%	?
Cc1ccc(CN(C(=O)Nc2cccc(Cl)c2)c2ccccn2)cc1	·	·	0.9%	·	·	·
O=C(Nc1ccc(-c2noc(CCc3ccccc3)n2)cc1)c1cccnc1	2.1%	11.2µM*	-11.3%	?	62.5%	26.9%
Cc1ccc(S(=O)(=O)NCC(=O)OCc2ccccc2Br)cc1	11.4%	24.3%	5.6%	39.5%	-1.6%	9.28µM*
Cc1cc(NC(=O)Nc2nnc(N3CCCCC3)s2)ccc1Br	·	·	25.3%	·	·	·
Cc1ccc(C(=O)/C=C/c2cn(CC(O)CN3CCc4ccccc43)c3ccccc23)cc1 (stereo unspecified)	·	·	27.2%	·	·	·
COc1ccc(-c2cn[nH]c2-c2ccc(OC)cc2O)cc1	75.9%	?	2.5%	9.28µM*	-43.2%	11.7µM*

Screens as filed in PubChem BioAssay.
